Measurements: PubChem BioAssay (NCI)
This is part of a sample that, as a whole, favours compounds with a hit. Of some 83,000 tested, about 20% had one in any assay.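 Interpretation: 100, growth as untreated; towards 0, rising growth inhibition; 0, no net growth; 0 to -100, cell death. Compounds scoring below 10 were considered active.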 Calls of active or inactive are those of the source.

Key:
Assay in all cases: NCI-60 one-dose screen, 48 h (100 = growth as untreated, 0 = no growth, -100 = all killed)
SR leukemia = conditions: 10 µM unless noted
RPMI-8226 leukemia = conditions: 10 µM unless noted
OVCAR-8 ovarian = conditions: 10 µM unless noted
OVCAR-5 ovarian = conditions: 10 µM unless noted
OVCAR-4 ovarian = conditions: 10 µM unless noted
SK-OV-3 ovarian = conditions: 10 µM unless noted
IGROV1 ovarian = conditions: 10 µM unless noted
OVCAR-3 ovarian = conditions: 10 µM unless noted
HS 578T breast = conditions: 10 µM
NCI/ADR-RES ovarian = conditions: 10 µM unless noted
T-47D breast = conditions: 10 µM unless noted
BT-549 breast = conditions: 10 µM unless noted
MDA-MB-435 melanoma = conditions: 10 µM unless noted
SW-620 colon = conditions: 10 µM unless noted
MCF7 breast = conditions: 10 µM unless noted
HCT-116 colon = conditions: 10 µM unless noted
HCC-2998 colon = conditions: 10 µM
KM12 colon = conditions: 10 µM unless noted

Measured: growth

CC(C)(C)c1ccc(Cn2cc(CSc3nc4ccccc4s3)nn2)cc1
inactive: SR leukemia 98.7% | RPMI-8226 leukemia 97.2% | OVCAR-8 ovarian 92% | OVCAR-5 ovarian 94.4% | OVCAR-4 ovarian 97.5% | SK-OV-3 ovarian 96.6% | IGROV1 ovarian 90.7% | OVCAR-3 ovarian 107% | HS 578T breast 93.7% | NCI/ADR-RES ovarian 92.8% | T-47D breast 73.4% | BT-549 breast 87.7% | MDA-MB-435 melanoma 106% | SW-620 colon 97.3% | MCF7 breast 91.4% | HCT-116 colon 121% | HCC-2998 colon 104% | KM12 colon 101%

C=CCCCOC1[C@H](OCc2ccccc2)C(OCc2ccccc2)C(OC)O[C@@H]1CNC(=O)c1cccc(I)c1 (some centres undefined)
active: RPMI-8226 leukemia 8.34%
inactive: SR leukemia 26.7% | OVCAR-8 ovarian 51.8% | OVCAR-5 ovarian 69% | OVCAR-4 ovarian 22.6% | SK-OV-3 ovarian 45.5% | IGROV1 ovarian 43.2% | OVCAR-3 ovarian 50.1% | HS 578T breast 79.7% | NCI/ADR-RES ovarian 25.9% | T-47D breast 33.4% | BT-549 breast 57.5% | MDA-MB-435 melanoma 44.7% | SW-620 colon 32.6% | MCF7 breast 20.4% | HCT-116 colon 19.8% | HCC-2998 colon 86.7% | KM12 colon 38.5%

CCc1nc2cc(/C=C/C(=O)NO)c(F)cc2c(=O)n1CCc1ccccc1
inactive: RPMI-8226 leukemia 12% | OVCAR-5 ovarian 25.4% | OVCAR-4 ovarian 11% | IGROV1 ovarian 26.1% | HS 578T breast 54% | BT-549 breast 15.7% | MDA-MB-435 melanoma 18.2% | SW-620 colon 18.4% | MCF7 breast 12.3% | HCC-2998 colon 37.3% | KM12 colon 15.5%
active: SR leukemia 8.11% | OVCAR-8 ovarian 6.53% | SK-OV-3 ovarian -4.18% | OVCAR-3 ovarian 5.14% | NCI/ADR-RES ovarian -11.3% | T-47D breast -0.665% | HCT-116 colon 5.15%

CC/C=C\C[C@H]1C/C=C2/C(=O)C=C[C@@H]2C/C=C\CCCC(=O)O1
inactive: OVCAR-5 ovarian 21.7% | OVCAR-4 ovarian 10.6% | SK-OV-3 ovarian 60.2% | HS 578T breast 36.4% | T-47D breast 39.7%
active: SR leukemia 0.487% | RPMI-8226 leukemia -19.1% | OVCAR-8 ovarian 10% | IGROV1 ovarian -26.7% | OVCAR-3 ovarian -47.3% | NCI/ADR-RES ovarian -1.72% | BT-549 breast -20.4% | MDA-MB-435 melanoma -45.5% | SW-620 colon -51% | MCF7 breast -1.97% | HCT-116 colon -67.5% | HCC-2998 colon -79.4% | KM12 colon -68.7%

N#Cc1cc2[nH]c3ccc(OC(F)(F)F)cc3c2oc1=O
inactive: SR leukemia 26.2% | RPMI-8226 leukemia 89.1% | OVCAR-8 ovarian 86.8% | OVCAR-5 ovarian 118% | OVCAR-4 ovarian 73.7% | SK-OV-3 ovarian 62.5% | IGROV1 ovarian 78.9% | OVCAR-3 ovarian 67.1% | HS 578T breast 86.2% | NCI/ADR-RES ovarian 70.9% | T-47D breast 61.2% | BT-549 breast 76.5% | MDA-MB-435 melanoma 12.7% | SW-620 colon 71.6% | MCF7 breast 81.4% | HCT-116 colon 81.2% | HCC-2998 colon 83.3% | KM12 colon 80.2%

CCCCCC(=O)OCc1ccc(Cl)c(Cl)c1
inactive: SR leukemia 97.5% | RPMI-8226 leukemia 104% | OVCAR-8 ovarian 103% | OVCAR-5 ovarian 108% | OVCAR-4 ovarian 105% | SK-OV-3 ovarian 107% | IGROV1 ovarian 106% | OVCAR-3 ovarian 106% | HS 578T breast 103% | NCI/ADR-RES ovarian 102% | T-47D breast 105% | BT-549 breast 109% | MDA-MB-435 melanoma 109% | SW-620 colon 109% | MCF7 breast 93.9% | HCT-116 colon 101% | HCC-2998 colon 94.8% | KM12 colon 103%

Cc1cc2c3c(cccc3c1)C(=O)c1ccccc1-2
inactive: SR leukemia 96.6% | RPMI-8226 leukemia 109% | OVCAR-8 ovarian 107% | OVCAR-5 ovarian 100% | OVCAR-4 ovarian 94.8% | SK-OV-3 ovarian 107% | IGROV1 ovarian 90.5% | OVCAR-3 ovarian 90.2% | HS 578T breast 99.6% | NCI/ADR-RES ovarian 77.9% | T-47D breast 92.1% | BT-549 breast 95.3% | MDA-MB-435 melanoma 103% | SW-620 colon 94.7% | MCF7 breast 82% | HCT-116 colon 96.1% | HCC-2998 colon 98.2% | KM12 colon 93.3%

CCCCCCCC(=O)SCC/C=C/[C@@H]1CC(=O)NCc2cccc(n2)C2=N[C@@](C)(CS2)C(=O)N[C@@H](C(C)C)C(=O)O1
active: OVCAR-8 ovarian 7.64% | OVCAR-5 ovarian 6.82% | SK-OV-3 ovarian -31.4% | IGROV1 ovarian 3.42% | OVCAR-3 ovarian -26.5% | NCI/ADR-RES ovarian 6.46% | T-47D breast -14.1% | MDA-MB-435 melanoma -9.48% | SW-620 colon 3.63% | HCT-116 colon -27.7% | HCC-2998 colon -73.4% | KM12 colon 3.74%
inactive: SR leukemia 13.7% | RPMI-8226 leukemia 14.3% | OVCAR-4 ovarian 18.3% | HS 578T breast 15.4% | BT-549 breast 32% | MCF7 breast 15.5%

COc1ccc(-c2cc3c(oc2=O)-c2ccccc2OC3OC(C)=O)cc1 (centres undefined)
inactive: SR leukemia 80.7% | RPMI-8226 leukemia 83.1% | OVCAR-8 ovarian 107% | OVCAR-5 ovarian 111% | OVCAR-4 ovarian 90.7% | SK-OV-3 ovarian 93.4% | IGROV1 ovarian 103% | OVCAR-3 ovarian 109% | HS 578T breast 89% | NCI/ADR-RES ovarian 93.8% | T-47D breast 68.5% | BT-549 breast 102% | MDA-MB-435 melanoma 110% | SW-620 colon 98.7% | MCF7 breast 89.6% | HCT-116 colon 74% | KM12 colon 111%

CC(C)(C)CC(C)(C)Nc1c(-c2c(O)c3ccccc3oc2=O)nc2c(Cl)cc(C(F)(F)F)cn12
inactive: SR leukemia 104% | RPMI-8226 leukemia 99.2% | OVCAR-8 ovarian 102% | OVCAR-5 ovarian 109% | OVCAR-4 ovarian 100% | SK-OV-3 ovarian 93% | IGROV1 ovarian 90.4% | OVCAR-3 ovarian 112% | HS 578T breast 103% | NCI/ADR-RES ovarian 108% | T-47D breast 95.3% | BT-549 breast 78.7% | MDA-MB-435 melanoma 103% | SW-620 colon 102% | MCF7 breast 107% | HCT-116 colon 70.4% | HCC-2998 colon 107% | KM12 colon 103%
